The values that follow come from PubChem BioAssay AID588335 (The Scripps Research Institute Molecular Screening Center, 2011).

SMILES strings stand for the structures. Among all 360,000 compounds or so, about 4,500 (1.2%) were called active. Shown is part of a subset that was picked to be rich in actives. Values without a mark were called inactive. Rule as the data show it: active = inhibition above about 30%; inactive = the rest.

For orientation: inhibition means the change of the read-out against control, counted positive when it falls.

The nature of the assay: inhibition of GDH and TPI enzymes – biochemical, absorbance, full deck, artefact control for M. tuberculosis FBA inhibitor project, primary screen (AID 588335).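 Also: 0% = DMSO wells and 100% = wells lacking the enzyme.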 The following applies: GDH-TPI coupled enzyme counterscreen, NADH absorbance; at 4.8 µM; hits give high values.
On to `Cc1ccc(N2C(=O)C3C4C=CC(CC4)C3C2=O)cc1Cl` (configuration not stated), for which the inhibition was 0%.

For `Cc1cc(C)c2nc3nc(C)cc(C)c3c(N)c2c1`, the inhibition is 4.65%.

For `CN(C(=O)c1cccc(NC(=O)Cc2ccc([N+](=O)[O-])cc2)c1)C1CCC1`, the inhibition is 6.17%.

Turning to `Cc1nc2ccc(S(=O)(=O)N(C)CC(=O)NC(C)c3ccccc3)cc2s1` (configuration not stated), the inhibition is 14.8%.

Take `Nc1ccccc1-c1nc2ccncc2[nH]1`: the inhibition was 17.8%.

`COc1cccc(C(=O)Nc2nnc(S(=O)(=O)N3CCOCC3)s2)c1`: the inhibition is 23.5%.

As for `O=C1N(Cc2ccc3c(c2)OCO3)c2ccccc2C1(O)c1c[nH]c2ccccc12` (configuration not stated), the inhibition was 7.18%.

For `COc1ccc(SC[C@H](Cc2ccccc2)N2CCN(CCc3ccccc3)CCC2=O)cc1`, the inhibition is 3.36%.

For `O=C(CNC(=O)c1ccc(Br)o1)NCC1CCCO1` (configuration not stated), the inhibition was -4.74%.

Consider `Cc1ccccc1C(CC(=O)c1cccs1)C(C#N)C#N` (configuration not stated), for which the inhibition is 0%.

On to `CC(C)=N/N=C1/NC(=O)C(Cc2ccccc2)S1` (configuration not stated), for which the inhibition is 1.52%.

As to `CCOC(=O)c1sc(N(Cc2ccccc2)C(=O)CN2C(=O)CN(C)C2=O)nc1C`, the inhibition was -10.6%.

Take `CCNC(=O)c1ccc(OCC(=O)Nc2ccc(F)cc2)c(OC)c1`: the inhibition is 0.63%.

As to `Cc1noc(NS(=O)(=O)c2ccc(N/C=C/C(=O)c3ccccc3)cc2)c1C`, the inhibition was 32.3% (active).

As to `O=C(N/N=C/c1cc([N+](=O)[O-])ccc1O)/C(=C\c1cccs1)NC(=O)c1ccccc1`, the inhibition is 15.7%.

Turning to `CC1(C(=O)Nc2ccccc2Br)CCN1C(=O)CC1CC1` (configuration not stated), the inhibition was -0.89%.

For `Cc1cccc(OCC(=O)NCCNC(=O)c2cccnc2)c1`, the inhibition was -7.55%.

Turning to `COCCNc1cc(NCCOC)c([N+](=O)[O-])cc1[N+](=O)[O-]`, the inhibition was 15.1%.

`CN1CCN(CCCNC(=O)c2cc3c(=O)oc4ccccc4c3s2)CC1`: the inhibition was 31.1% (active).

For `Cc1ccccc1NC(=O)Cc1nc(COC(=O)C(C)(C)Oc2ccc(Cl)cc2)cs1`, the inhibition is -5.31%.

For the compound `O=C(COC(=O)/C=C/c1cn(-c2ccccc2)nc1-c1cccnc1)Nc1ccc(Cl)cc1Cl`, the inhibition was -1.11%.

In the case of `COc1cc(/C=N/NC(=O)c2ccc(N3CCCC3=O)cc2)ccc1O`, the inhibition was 43.2% (active).

Take `CN(CCc1ccccc1)C(=O)c1cccc(NC(=O)Cc2cccc(NC(=O)C3CCCN(C(=O)C4CCC4)C3)c2)c1` (configuration not stated): the inhibition is 4.55%.

For `Cc1ccccc1-n1c(C)cc(/C=N/NC(=O)c2ccc(CN3CCOCC3)cc2)c1C`, the inhibition is 18.1%.

Take `CCc1ccc(-c2cc3c(=O)n(CC(=O)NCCCN4CCN(Cc5ccccc5)CC4)nc(C)n3n2)cc1`: the inhibition was 5.56%.

Regarding `CCCCCCCCn1c2c(c(=N)c3c1CCC3)CCCC2`, the inhibition was -7.26%.

Take `O=C(Cc1c(F)cccc1Cl)N1CCN(C(=O)c2ccco2)CC1`: the inhibition was -4.08%.

For `N#C/C(C(=S)Nc1ccccc1)=C1/NN=C(N2CCOCC2)N1c1ccccc1`, the inhibition is 6.29%.

Take `COc1ccc(Cl)cc1C=CC=Nc1ccc(S(N)(=O)=O)cc1`: the inhibition is 5.17%.

As for `Fc1cc(Br)ccc1NC(=S)Nc1cccnc1`, the inhibition is -0.63%.

Regarding `COc1ccc(NC(=O)CCCOc2ccc(C(C)=O)cc2)cc1S(=O)(=O)N1CCCCC1`, the inhibition is 7.56%.

Take `O=C(/C=C/c1ccco1)NC(=S)N1CCCCC1`: the inhibition was 10.6%.

As for `Cc1cc(/C=N/NC(=O)CC2(C)OCCO2)c(C)n1-c1ccc(Cl)c(Cl)c1`, the inhibition was 0.72%.

As to `C/C(=N\NC(=O)c1cc(-c2ccc(O)cc2)nc2ccccc12)c1cccnc1`, the inhibition is 30.9% (active).

For the compound `O=C(COC(=O)c1ccccc1C(=O)c1ccccc1)c1ccco1`, the inhibition is -5.13%.

On to `CN(C)S(=O)(=O)c1cccc(NC(=O)COc2ccc3ccccc3c2)c1`, for which the inhibition was 0.32%.

Regarding `C/C(=N\NC(=O)c1cccc([N+](=O)[O-])c1)c1cccnc1`, the inhibition is 3.57%.

For the compound `Nc1ccc(-c2nnc(-c3ccc(-c4ccccc4)cc3)o2)cc1`, the inhibition was 49.1% (active).

For `Cc1ccc(C(=O)N/C(=C\c2cn(S(=O)(=O)N(C)C)c3ccccc23)C(=O)N2CCCC2)cc1`, the inhibition is -3.45%.

As for `Cc1c(C=O)c2ccccn2c1C(=O)c1ccncc1`, the inhibition is 23.7%.

On to `Nc1nc(O)c(CC(=O)O)s1`, for which the inhibition is 5.96%.

As for `Cc1cc(=O)oc2c3c(cc(OCC(=O)N[C@H](C(=O)O)c4ccccc4)c12)OC(C)(C)CC3`, the inhibition was 31.4% (active).

For `NC(=O)CCC(NS(=O)(=O)c1ccc(Cl)cc1)C(=O)NCc1ccccc1Cl` (configuration not stated), the inhibition was 5.93%.

For the compound `CCn1c(Cc2ccc(OC)cc2)nnc1SCC(=O)Nc1ccc(N2CCOCC2)cc1`, the inhibition was -0.78%.

Consider `COc1cccc(N2CC(C(=O)NCc3n[nH]c(=O)c4ccccc34)CC2=O)c1` (configuration not stated), for which the inhibition was 3.52%.

On to `Cc1cc(C(=O)N/N=C/c2ccc(O)c([N+](=O)[O-])c2)c(C)n1-c1ccc(F)cc1`, for which the inhibition is 51.7% (active).

In the case of `Cn1c(=O)n(C)c2cc(/C=N/NC(=O)c3cccc(Br)c3)ccc21`, the inhibition was 31.9% (active).

Consider `CC(C)(C)c1ccc(S(=O)(=O)NC(=O)C2(C)CCN2C(=O)CC2CC2)cc1` (configuration not stated), for which the inhibition was 0.89%.

On to `CCn1c(SCC(=O)NCC2CCCO2)nc2ccccc21` (configuration not stated), for which the inhibition was -11%.

Regarding `CCCOc1cccc(C(=O)Nc2nnn(CCC)n2)c1`, the inhibition is 3.11%.

In the case of `CCCc1ccc(-c2c(C)sc(NC(=O)c3ccnn3C)c2C#N)cc1`, the inhibition was 17.4%.

Regarding `COc1cc(OC)cc(C(=O)N[C@H](C(=O)Nc2nc3ccccc3[nH]2)C(C)C)c1`, the inhibition was 12.4%.

With `C=CCn1c(=NC(=O)c2cccs2)sc2cc(NC(C)=O)ccc21`, the inhibition is 31.8% (active).

In the case of `COc1ccccc1-c1cnn2c(N3CCOCC3)cc(C)nc12`, the inhibition was 8.82%.

On to `Cc1ccc(-c2cc(C(=O)N/N=C/C=C/c3ccccc3)n[nH]2)o1`, for which the inhibition is 36.6% (active).

As for `CCOCCCNC(=O)C(NC(=O)c1ccc(=O)[nH]c1)c1ccc(Cl)cc1` (configuration not stated), the inhibition is 14.7%.

On to `COc1ccccc1/C=C/C=N/n1c(-c2ccc(Cl)cc2Cl)n[nH]c1=S`, for which the inhibition is 34.7% (active).

As for `COC(=O)c1cnn2c(C(F)(F)F)cc(-c3ccco3)nc12`, the inhibition is 16.7%.

On to `NC(=O)CSc1nnc(NC(=O)c2ccc(Br)o2)s1`, for which the inhibition is 32.8% (active).

With `O=C(NCc1ccco1)/C(=C/c1ccco1)NC(=O)c1ccccc1`, the inhibition is -7.41%.

Take `COc1ccccc1CC(=O)Nc1ccc(S(=O)(=O)N2CCCC2)cc1`: the inhibition was 3.02%.

In the case of `COc1ccccc1/C=C1\SC(=O)N(CCC(=O)N(C)C2CCS(=O)(=O)C2)C1=O` (configuration not stated), the inhibition was 26.5%.
